From PubChem BioAssay
“And” between values parts separate entries of the source, which are not always exact repeats. Equal entries are not always repeated. The source made the active and inactive calls.

Key:
[1] = system: PRMT1 (protein arginine N-methyltransferase 1); assay: small molecules binding arginine methyltransferase PRMT1 – biochemical, small-molecule microarray, 635 nm fluorescence, primary screen (AID 1088); settings: higher = more signal;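 also: binding of Prmt1 protein to compounds spotted on small-molecule microarray slides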
[2] = growth effects on S. cerevisiae YJM789 – YJM789 clinical isolate, OD600, 24 h, basal, primary screen (AID 1089); settings: higher = more signal, called active from +8 up or from −8 down;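 also: growth of clinical yeast isolate S. cerevisiae YJM 789 seeded 1000 cells per well; test concentration not given here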
[3] = S. pombe growth modifiers, basal conditions – strain 972, OD600, 24 h, no modulator, primary screen (AID 1090);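 also: basal condition with compound alone and no growth modifier present; test concentration not given here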; settings: S. pombe 972 growth, higher = more signal, called active from +8 up or from −8 down
[4] = budding yeast growth modifiers under rapamycin – strain BY4716, OD600, 96 h, primary screen (AID 1091); also: test concentration not given here; settings: S. cerevisiae BY4716 + rapamycin, higher = more signal, called active from +8 up or from −8 down
[5] = biological target: Torsin-1A-interacting protein 2 (Homo sapiens) (UniProt Q8NFQ8); assay: small molecules binding lysate-expressed LULL1 – cell lysate, human LULL1 lysate, 635/667 nm fluorescence, primary screen (AID 1092); settings: small-molecule microarray, hLULL1 lysate binding, 635 nm fluorescence; higher = more signal;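 also: probe is lysate of COS7 cells overexpressing human LULL1; score merges per-feature 667 nm fluorescence with signal-to-noise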
Chain of Torsin-1A-interacting protein 2 (Homo sapiens) (Q8NFQ8 whole entry, looked up): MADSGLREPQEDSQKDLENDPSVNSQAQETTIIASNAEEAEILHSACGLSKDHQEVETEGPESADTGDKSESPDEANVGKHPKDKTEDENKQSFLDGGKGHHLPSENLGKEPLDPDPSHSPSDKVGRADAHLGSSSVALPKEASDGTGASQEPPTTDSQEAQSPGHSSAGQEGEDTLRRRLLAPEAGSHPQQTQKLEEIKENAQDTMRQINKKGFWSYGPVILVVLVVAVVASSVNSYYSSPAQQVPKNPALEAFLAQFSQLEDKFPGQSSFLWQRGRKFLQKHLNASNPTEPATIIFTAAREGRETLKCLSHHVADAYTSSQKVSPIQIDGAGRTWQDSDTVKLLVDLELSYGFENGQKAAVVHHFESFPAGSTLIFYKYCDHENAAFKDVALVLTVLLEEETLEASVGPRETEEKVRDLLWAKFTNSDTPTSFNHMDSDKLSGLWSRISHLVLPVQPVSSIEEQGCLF

[6] = optical density change of DRC41 E. coli – strain DRC41, OD650, 24 h, E. coli filamentation project, primary screen (AID 1093);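 also: MC1000 strain lacking acrAB efflux and sulA so SOS filamentation is blocked; test concentration not given here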; settings: E. coli DRC41 growth, higher = more signal, called active from +8 up or from −8 down
[7] = probe aLefty2 binding to arrayed compounds – biochemical, biotinylated probe, 635/667 nm fluorescence, primary screen (AID 1094); settings: small-molecule microarray, higher = more signal;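 also: score merges spot fluorescence near 667 nm with spot signal-to-noise ratio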
[8] = system: Noggin (protein binding on small-molecule microarray); assay: small molecules binding Noggin protein – biochemical, 635/667 nm fluorescence, primary screen (AID 1095); settings: 635 nm fluorescence, higher = more signal;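 also: score merges 667 nm feature fluorescence with signal to noise over triplicate slides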
[9] = biological target: Neurogenic locus notch homolog protein 3 (Homo sapiens) (UniProt Q9UM47); assay: small molecules binding NOTCH3 protein – biochemical, 635/667 nm fluorescence, primary screen (AID 1096); settings: small-molecule microarray, 635 nm fluorescence, higher = more signal
Chain of Neurogenic locus notch homolog protein 3 (Homo sapiens) (Q9UM47 whole entry, looked up): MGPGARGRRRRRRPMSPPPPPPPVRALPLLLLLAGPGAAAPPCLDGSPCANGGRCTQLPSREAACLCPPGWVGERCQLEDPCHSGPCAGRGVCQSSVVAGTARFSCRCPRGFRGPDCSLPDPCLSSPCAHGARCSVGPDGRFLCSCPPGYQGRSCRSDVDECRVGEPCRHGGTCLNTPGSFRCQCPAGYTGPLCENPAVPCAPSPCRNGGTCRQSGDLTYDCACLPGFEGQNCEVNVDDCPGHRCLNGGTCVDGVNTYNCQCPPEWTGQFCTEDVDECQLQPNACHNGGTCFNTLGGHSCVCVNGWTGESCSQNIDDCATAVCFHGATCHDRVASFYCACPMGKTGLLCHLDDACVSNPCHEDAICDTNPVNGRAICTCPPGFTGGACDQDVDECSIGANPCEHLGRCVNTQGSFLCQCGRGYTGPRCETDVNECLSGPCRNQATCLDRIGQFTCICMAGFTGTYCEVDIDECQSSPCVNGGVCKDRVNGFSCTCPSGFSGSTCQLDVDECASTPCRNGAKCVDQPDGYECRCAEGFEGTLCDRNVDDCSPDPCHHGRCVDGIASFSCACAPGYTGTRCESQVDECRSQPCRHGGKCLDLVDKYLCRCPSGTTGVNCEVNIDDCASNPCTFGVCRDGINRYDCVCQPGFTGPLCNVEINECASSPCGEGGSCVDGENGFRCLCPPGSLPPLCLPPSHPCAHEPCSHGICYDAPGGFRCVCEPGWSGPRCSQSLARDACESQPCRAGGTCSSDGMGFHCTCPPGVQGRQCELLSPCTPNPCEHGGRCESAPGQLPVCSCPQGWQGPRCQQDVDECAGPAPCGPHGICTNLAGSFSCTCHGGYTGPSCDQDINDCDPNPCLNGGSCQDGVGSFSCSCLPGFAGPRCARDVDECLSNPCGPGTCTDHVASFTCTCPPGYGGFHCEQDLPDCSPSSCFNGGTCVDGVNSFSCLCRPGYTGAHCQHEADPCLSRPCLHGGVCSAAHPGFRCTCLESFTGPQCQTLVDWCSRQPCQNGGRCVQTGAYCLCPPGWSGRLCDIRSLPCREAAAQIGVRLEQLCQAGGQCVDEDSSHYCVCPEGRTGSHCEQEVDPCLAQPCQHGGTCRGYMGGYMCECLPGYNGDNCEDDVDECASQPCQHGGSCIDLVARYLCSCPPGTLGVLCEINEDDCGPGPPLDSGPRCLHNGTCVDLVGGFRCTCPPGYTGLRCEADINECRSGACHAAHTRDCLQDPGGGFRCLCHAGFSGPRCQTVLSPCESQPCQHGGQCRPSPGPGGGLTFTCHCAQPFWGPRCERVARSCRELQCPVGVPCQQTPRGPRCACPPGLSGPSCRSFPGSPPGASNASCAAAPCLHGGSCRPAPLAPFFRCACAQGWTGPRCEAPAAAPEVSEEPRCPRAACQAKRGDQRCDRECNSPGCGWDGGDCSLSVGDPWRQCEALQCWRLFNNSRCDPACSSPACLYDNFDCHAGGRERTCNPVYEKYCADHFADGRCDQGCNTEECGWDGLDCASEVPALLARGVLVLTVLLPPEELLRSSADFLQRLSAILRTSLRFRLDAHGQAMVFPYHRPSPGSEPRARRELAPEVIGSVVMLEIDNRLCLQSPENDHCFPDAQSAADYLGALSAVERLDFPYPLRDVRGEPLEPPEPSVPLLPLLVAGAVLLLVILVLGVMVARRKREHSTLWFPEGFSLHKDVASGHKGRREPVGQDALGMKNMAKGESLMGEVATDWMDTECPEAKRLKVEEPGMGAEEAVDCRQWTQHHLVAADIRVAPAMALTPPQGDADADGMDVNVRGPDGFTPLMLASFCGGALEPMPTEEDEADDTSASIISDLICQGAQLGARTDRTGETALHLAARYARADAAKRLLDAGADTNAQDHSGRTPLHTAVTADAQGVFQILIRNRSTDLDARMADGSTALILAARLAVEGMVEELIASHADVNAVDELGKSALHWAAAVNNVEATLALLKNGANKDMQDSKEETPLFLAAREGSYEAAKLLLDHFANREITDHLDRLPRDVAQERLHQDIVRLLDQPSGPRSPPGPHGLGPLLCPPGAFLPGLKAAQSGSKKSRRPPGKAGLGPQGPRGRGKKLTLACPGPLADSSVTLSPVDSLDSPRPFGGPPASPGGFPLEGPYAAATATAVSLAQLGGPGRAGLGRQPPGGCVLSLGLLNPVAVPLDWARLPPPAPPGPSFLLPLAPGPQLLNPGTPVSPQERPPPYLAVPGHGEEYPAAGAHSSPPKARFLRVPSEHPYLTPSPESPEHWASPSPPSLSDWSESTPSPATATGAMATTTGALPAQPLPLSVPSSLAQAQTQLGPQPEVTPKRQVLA

[10] = probe aEGFR binding to arrayed compounds – biochemical, biotinylated probe, 635/667 nm fluorescence, primary screen (AID 1097); settings: small-molecule microarray, higher = more signal;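 also: probe is a biotinylated anti-EGFR antibody binding compounds printed on slides; score combines fluorescence near 667 nm and signal to noise of each spot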
[11] = system: Plasmodium falciparum Sir2 (PF13_0152, Sir2A); assay: Plasmodium falciparum Sir2A binding compounds – biochemical, small-molecule microarray, 635 nm fluorescence, primary screen (AID 1098); settings: fluorescence 635 nm, higher = more signal;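 also: score merges spot fluorescence intensity with its signal-to-noise ratio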
[12] = probe aDKK1 binding to arrayed compounds – biochemical, biotinylated probe, 635/667 nm fluorescence, primary screen (AID 1099); settings: small-molecule microarray, higher = more signal;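 also: score merges 667nm spot fluorescence with signal to noise across triplicate slides; reference of the scale not given here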
[13] = probe aCHRDL2 binding to arrayed compounds – biochemical, biotinylated probe, 635/667 nm fluorescence, primary screen (AID 1100); settings: small-molecule microarray, higher = more signal
[14] = change in splice reporter luminescence, either direction, cell-based, HEK293, spliceosome inhibition project, primary screen (AID 1101); settings: HEK293 splicing luciferase reporter, 24 h, higher = more signal, called active from +8 up or from −8 down;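 also: HEK293 cells carrying a splicing-competent luciferase reporter gene; test concentration not given here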
[15] = biological target: Fibroblast growth factor 10 (Homo sapiens) (UniProt O15520); assay: compounds binding fibroblast growth factor 10 – biochemical, small-molecule microarray, 635 nm fluorescence, primary screen (AID 1102); settings: FGF10 binding, fluorescence 635 nm, higher = more signal
Chain of Fibroblast growth factor 10 (Homo sapiens) (O15520 whole entry, looked up): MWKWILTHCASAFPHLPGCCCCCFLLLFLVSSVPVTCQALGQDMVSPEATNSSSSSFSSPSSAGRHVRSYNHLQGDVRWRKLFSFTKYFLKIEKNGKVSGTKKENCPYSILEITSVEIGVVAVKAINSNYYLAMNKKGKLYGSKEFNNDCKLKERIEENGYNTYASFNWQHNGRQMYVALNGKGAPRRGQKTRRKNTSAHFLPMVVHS

[16] = system: glycogen synthase kinase-3 (GSK3A per assay name; protocol says GSK3B); assay: compounds binding glycogen synthase kinase-3 – biochemical, small-molecule microarray, 635 nm fluorescence, GSK3A, primary screen (AID 1103); settings: fluorescence 635 nm, higher = more signal; also: the record names both GSK3A and GSK3B
[17] = biological target: Epidermal growth factor receptor (Homo sapiens) (UniProt P00533); assay: compounds binding epidermal growth factor receptor – biochemical, small-molecule microarray, 635 nm fluorescence, primary screen (AID 1104); settings: EGFR binding, higher = more signal;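 also: score merges 667 nm emission intensity with spot signal to noise over triplicate slides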
Chain of Epidermal growth factor receptor (Homo sapiens) (P00533 whole entry, looked up): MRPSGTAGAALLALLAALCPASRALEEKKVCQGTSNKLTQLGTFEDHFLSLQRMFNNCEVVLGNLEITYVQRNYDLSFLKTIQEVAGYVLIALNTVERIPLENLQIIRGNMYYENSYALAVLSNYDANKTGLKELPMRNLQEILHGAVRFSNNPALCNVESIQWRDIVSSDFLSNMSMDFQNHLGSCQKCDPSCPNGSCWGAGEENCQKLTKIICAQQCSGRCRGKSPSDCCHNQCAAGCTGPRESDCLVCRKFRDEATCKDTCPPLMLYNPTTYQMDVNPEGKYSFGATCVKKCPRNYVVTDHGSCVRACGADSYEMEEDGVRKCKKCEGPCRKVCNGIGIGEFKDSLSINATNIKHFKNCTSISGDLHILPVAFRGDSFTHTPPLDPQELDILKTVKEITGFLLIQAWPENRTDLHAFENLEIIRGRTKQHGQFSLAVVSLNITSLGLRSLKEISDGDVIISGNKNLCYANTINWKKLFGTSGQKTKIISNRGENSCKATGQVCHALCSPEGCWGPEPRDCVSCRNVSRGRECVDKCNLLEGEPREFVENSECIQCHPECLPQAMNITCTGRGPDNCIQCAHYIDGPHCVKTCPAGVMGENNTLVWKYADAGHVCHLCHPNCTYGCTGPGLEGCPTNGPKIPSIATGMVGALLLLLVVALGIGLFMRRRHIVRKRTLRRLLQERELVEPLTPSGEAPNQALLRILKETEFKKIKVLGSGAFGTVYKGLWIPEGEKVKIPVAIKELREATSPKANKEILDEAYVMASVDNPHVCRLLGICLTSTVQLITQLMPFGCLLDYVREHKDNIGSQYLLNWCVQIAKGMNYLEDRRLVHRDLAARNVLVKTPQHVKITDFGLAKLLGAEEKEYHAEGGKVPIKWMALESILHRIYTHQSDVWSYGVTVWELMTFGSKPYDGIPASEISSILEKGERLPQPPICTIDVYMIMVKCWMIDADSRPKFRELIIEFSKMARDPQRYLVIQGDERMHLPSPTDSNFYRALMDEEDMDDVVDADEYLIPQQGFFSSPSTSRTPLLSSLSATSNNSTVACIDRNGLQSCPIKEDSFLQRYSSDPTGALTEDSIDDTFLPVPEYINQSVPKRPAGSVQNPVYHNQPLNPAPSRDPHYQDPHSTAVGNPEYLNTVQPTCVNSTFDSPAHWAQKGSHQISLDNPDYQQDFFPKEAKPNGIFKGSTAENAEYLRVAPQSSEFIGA

[18] = biological target: Follistatin-related protein 3 (Homo sapiens) (UniProt O95633); assay: compounds binding follistatin-related protein 3 – biochemical, small-molecule microarray, 635 nm fluorescence, primary screen (AID 1105); settings: FSTL3 binding, higher = more signal;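 also: score merges emission near 667 nm and signal to noise per printed spot across three slides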
Chain of Follistatin-related protein 3 (Homo sapiens) (O95633 whole entry, looked up): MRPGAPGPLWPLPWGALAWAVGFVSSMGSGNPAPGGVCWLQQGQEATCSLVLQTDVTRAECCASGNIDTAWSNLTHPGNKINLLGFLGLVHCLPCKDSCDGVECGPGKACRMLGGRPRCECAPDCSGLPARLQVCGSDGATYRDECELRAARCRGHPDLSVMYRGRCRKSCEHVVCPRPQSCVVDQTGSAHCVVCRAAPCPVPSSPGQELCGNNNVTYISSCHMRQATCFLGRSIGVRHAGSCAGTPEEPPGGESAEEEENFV

[19] = biological target: Dickkopf-related protein 1 (Homo sapiens) (UniProt O94907); assay: small molecules binding DKK1 protein – biochemical, small-molecule microarray, 635 nm fluorescence scan, primary screen (AID 1106); settings: higher = more signal;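 also: score merges emission near 667 nm with signal to noise over three replicate slides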
Chain of Dickkopf-related protein 1 (Homo sapiens) (O94907 whole entry, looked up): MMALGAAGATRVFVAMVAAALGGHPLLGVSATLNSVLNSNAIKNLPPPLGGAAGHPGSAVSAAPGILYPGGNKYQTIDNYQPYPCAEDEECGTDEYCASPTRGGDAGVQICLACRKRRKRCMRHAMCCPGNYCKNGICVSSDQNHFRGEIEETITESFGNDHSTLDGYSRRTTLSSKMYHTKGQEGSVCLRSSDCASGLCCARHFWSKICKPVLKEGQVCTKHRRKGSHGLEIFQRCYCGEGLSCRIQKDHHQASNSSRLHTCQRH

[20] = system: Inhibin beta A chain (activin A); assay: small molecules binding activin A – biochemical, small-molecule microarray, 635 nm fluorescence scan, primary screen (AID 1107); settings: INHBA, higher = more signal;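 also: mouse activin A protein probed at 4.33 µg/mL on printed slides; score merges bound-protein fluorescence near 667 nm with spot signal-to-noise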

| SMILES | composite z-score [1] | z-score [2] | z-score [3] | z-score [4] | composite z-score [5] | z-score [6] | composite z-score [7] | composite z-score [8] | composite z-score [9] | composite z-score [10] | composite z-score [11] | composite z-score [12] | composite z-score [13] | z-score [14] | composite z-score [15] | composite z-score [16] | composite z-score [17] | composite z-score [18] | composite z-score [19] | composite z-score [20] |
| --- | --- | --- | --- | --- | --- | --- | --- | --- | --- | --- | --- | --- | --- | --- | --- | --- | --- | --- | --- | --- |
| C=CCN(C(=O)C(c1cccs1)N(C(=O)/C=C\C(=O)O)c1ccc(CCO)cc1)c1ccc(OC)cc1 (stereo not given) | -1.26 and -1.84 | -0.755 (inactive) and 0.13 (inactive) | -0.548 (inactive) and -0.894 (inactive) | -0.929 (inactive) and -0.544 (inactive) | -0.879 and -1.32 | 1.92 (inactive) and 0.715 (inactive) | -0.0446 and -0.0463 | -1.86 and -2.24 | -0.314 and -1.78 | -0.231 and -0.348 | -0.087 and -1.23 | -0.26 and 0.0389 | 0.822 and 1.13 | 0.0213 (inactive) and 0.54 (inactive) | -1.94 and -2.06 | -1.57 and -1.13 | -1.46 and -2.92 | -1.38 and -2.79 | -2.88 and -3.33 | -1.56 and -1.86 |
| CCOC(=O)[C@@H]1CC2O[C@]23C[C@@H]1C(=O)N1CCC[C@@H]1[C@H]3O[Si](C)(C)C(C)(C)C (stereo not given in full) | -1.64 and -0.147 | -0.418 (inactive) and -1.22 (inactive) | -1.05 (inactive) and -0.791 (inactive) | -0.435 (inactive) and -0.321 (inactive) | -1.04 and 0.179 | -0.458 (inactive) and -0.86 (inactive) | -0.357 and -0.0163 | -0.355 and 0.12 | -0.868 and -0.199 | -0.12 and -0.0314 | -0.494 and -0.107 | -0.557 and -0.234 | -0.645 and -0.63 | 0.559 (inactive) and 0.577 (inactive) | -0.438 and 0.433 | -0.755 and 0.491 | -0.133 and -0.303 | -0.937 and 0.184 | 0.389 and 0.364 | 0.456 and 0.999 |
| CCCCN1CC=CC23O[C@@H]4C=CCCOC(=O)C4[C@H]2C(=O)N(C(C)CO)[C@@H]3C1=O (stereo not given in full) | 0.275 and -0.575 | -0.601 (inactive) and 1.38 (inactive) | -0.158 (inactive) and 1.52 (inactive) | -0.164 (inactive) and 0.868 (inactive) | 3.12 and -0.0307 | -0.164 (inactive) and 0.287 (inactive) | -0.179 and -0.0421 | -0.72 and -0.244 | -0.391 and -0.4 | -0.221 and 0.0329 | 0.381 and 0.0105 | -0.286 and -0.221 | 0.473 and -0.194 | 0.856 (inactive) and -0.0825 (inactive) | -0.346 and 0.232 | -0.662 and -0.551 | -0.683 and -0.191 | -0.934 and -0.0066 | -0.135 and 0.176 | 0.958 and 1.07 |
| CC(C)=CCCC(C)=CCON=C1C[C@@H](O)[C@@H](O)[C@@H]2[C@@H]3C(=O)N([C@@H](C)c4ccccc4)C(=O)[C@@H]3CC[C@H]12 | 1.13 | -1.23 (inactive) | -0.846 (inactive) | -0.989 (inactive) | 2.28 | -1.39 (inactive) | -0.0991 | 0.454 | 0.492 | -0.162 | 0.948 | -0.238 | -0.213 | -1.19 (inactive) | 0.739 | 0.692 | 0.525 | 0.718 | 0.645 | 1.15 |
| CC(C)=NO[C@@H](C)c1cc(-c2c(C)cc(C)cc2C)no1 | -0.389 | -0.166 (inactive) | -3.55 (inactive) | -0.0423 (inactive) | 0.168 | -0.272 (inactive) | -0.122 | 0.412 | -0.434 | -0.101 | 0.624 | -0.0037 | 0.0373 | -1.47 (inactive) | 0.0369 | -0.166 | -0.0855 | -0.234 | -0.289 | 0.952 |
| C#CCN1C(/C=C/c2ccccc2)C(=O)OC[C@H]1c1ccccc1 (stereo not given in full) | -0.0815 and 0.365 | -3.12 (inactive) and -0.539 (inactive) | -7.61 (inactive) and -3.7 (inactive) | -3.5 (inactive) and -1.57 (inactive) | 0.447 and 2.09 | 1.07 (inactive) and 0.53 (inactive) | -0.0766 and -0.215 | 0.899 and 0.231 | 0.719 and 0.768 | -0.0304 and -0.0311 | 0.025 and 1.16 | -0.23 and -0.207 | -0.688 and -0.55 | -2.64 (inactive) and -0.366 (inactive) | 0.33 and 0.0389 | 0.658 and 0.0786 | 0.62 and 0.18 | 0.755 and 0.747 | 0.69 and 0.375 | 0.902 and 0.0774 |
| C=CCN1C(=O)[C@]2(O[C@H](CCn3cc(CCO)nn3)[C@@H]([Si](C)(C)c3ccc(OC)cc3)[C@@H]2C)c2cc(N3C(=O)c4cccc5cccc3c45)ccc21 | 1.27 and 1.46 | 1.25 (inactive) and 0.648 (inactive) | 1.82 (inactive) and 1.64 (inactive) | 36.8 (active) and 36.6 (active) | 1.73 and 1.57 | 1.43 (inactive) and 0.793 (inactive) | -0.166 and -0.177 | 0.708 and 0.778 | 0.644 and 0.979 | -0.0828 and -0.238 | 0.306 and 1.07 | -0.206 and -0.233 | -0.106 and -0.142 | -4 (inactive) and -3.52 (inactive) | 0.726 and 1.05 | 0.26 and 0.521 | -0.0684 and -0.247 | 0.228 and 0.181 | -0.0095 and -0.0589 | 0.538 and 0.516 |
| C[C@@H]1CC[C@H]2C(=O)O[C@H](CN=[N+]=[N-])CN2[C@H]1c1ccc(Br)cc1 | 0.692 and 0.323 | -0.471 (inactive) and 0.113 (inactive) | -16.7 (active) and -14.3 (active) | -2.15 (inactive) and -0.441 (inactive) | 0.359 and -0.0523 | -0.548 (inactive) and 0.433 (inactive) | -0.245 and -0.0174 | 0.366 and 0.115 | -0.105 and -1.06 | 0.0172 and -0.252 | -0.0157 and 0.121 | 0.117 and -0.31 | -0.444 and -0.466 | 0.254 (inactive) and -0.0654 (inactive) | 0.152 and -0.213 | -0.267 and -0.529 | 0.0267 and 0.0063 | -0.237 and -0.547 | 0.342 and -0.127 | 0.746 and 0.78 |
